Here are results for 23 compounds from the supplement of paper PMC9801561.

Unmarked numbers belong to inactive results.
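Further: biolog PM4 phosphorus and sulfur plates, tetrazolium violet dye reduction read in the OmniLog every 15 min, kinetic curves scored by DuctApe, each plate run in triplicate.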

The subject of the first assay is Escherichia coli Nissle 1917. Description: DuctApe activity index of respiration/growth curve (0 no growth to 9 maximum) (index 0-9); higher = more growth / nutrient utilisation, active = 3 or more; extreme values may be limits of the assay. As to conditions: nutrient role: C-Source, carboxylic acid; incubation: 48 h, 37 °C.
On to `O=C1O[C@H](CO)[C@@H](O)[C@H]1O` [D-Ribono-1,4-Lactone], for which the DuctApe activity index was 0. Turning to `O=C(O)CC(=O)O` [Malonic acid], the DuctApe activity index is 0. Consider `COC(=O)CCC(=O)O` [Mono-Methylsuccinate], for which the DuctApe activity index is 1.33. Same read-out and setting: as for `O=C(O)C(=O)O` [Oxalic acid], the figure is 0; as for `CC[C@H](O)C(=O)O` [a-Hydroxybutyric acid], 4 (active). Same read-out and setting: as for `O=C(O)/C=C/C(=O)O` [Fumaric acid], the figure is 8.33 (active).

As for `CCCCCCCCCC(=O)O` [Capric acid], the DuctApe activity index is 0.

The same assay, now with this note: nutrient role: sole nitrogen source (pyruvate carbon); incubation: 48 h, 37 °C.
As for `NC(=O)NCCC[C@H](N)C(=O)O` [L-Citrulline], the DuctApe activity index is 2.33. Still for that read-out and setting: as for `C[C@H](N)C(=O)N[C@@H](Cc1cnc[nH]1)C(=O)O`, the figure is 7.67 (active); as for `CCCCN` [N-Butylamine], 0; as for `O=c1cc[nH]c(=O)[nH]1` [Uracil], 0.

The same assay, now with this note: nutrient role: sole phosphorus source (pyruvate carbon); incubation: 48 h, 37 °C.
In the case of `N[C@H](COP(=O)(O)O)C(=O)O` [O-Phospho-D-Serine], the DuctApe activity index was 8.67 (active). Same read-out and setting: as for `Cc1cn([C@H]2C[C@H](O)[C@@H](COP(=O)(O)O)O2)c(=O)[nH]c1=O` [Thymidine 5`-Monophosphate], the figure is 8.67 (active); as for `Cc1cn([C@H]2C[C@H](OP(=O)(O)O)[C@@H](CO)O2)c(=O)[nH]c1=O` [Thymidine 3`-Monophosphate], 8.67 (active). On the same count and under the same terms, as for `O=P(O)(O)O[C@H]1[C@H](OP(=O)(O)O)[C@@H](OP(=O)(O)O)[C@H](OP(=O)(O)O)[C@@H](OP(=O)(O)O)[C@H]1OP(=O)(O)O` [Inositol Hexaphosphate], the figure is 8.67 (active). With `Nc1nc2c(ncn2[C@@H]2O[C@H](CO)[C@@H](OP(=O)(O)O)[C@H]2O)c(=O)[nH]1` [Guanosine 3`-Monophosphate], the DuctApe activity index is 9 (active). On the same count and under the same terms, as for `O=P1(O)OP(=O)(O)OP(=O)(O)O1` [Trimetaphosphate], the figure is 9 (active).

For `N[C@@H](Cc1ccc(OP(=O)(O)O)cc1)C(=O)O` [O-Phospho-L-Tyrosine], the DuctApe activity index was 8.67 (active).

For `O=P(O)(O)O[C@H]1O[C@H](CO)[C@@H](O)[C@H](O)[C@@H]1O` [D-Mannose-1-Phosphate], the DuctApe activity index was 9 (active).

The same assay, now with this note: nutrient role: sole sulfur source (pyruvate carbon); incubation: 48 h, 37 °C.
As for `CS(=O)(=O)CC[C@H](N)C(=O)O` [L-Methionine Sulfone], the DuctApe activity index is 0. The same measure, in the same setting: as for `N[C@@H](CSCSC[C@H](N)C(=O)O)C(=O)O` [L-Djenkolic acid], the figure is 8 (active); as for `OC[C@H]1O[C@@H](S)[C@H](O)[C@@H](O)[C@@H]1O` [1-Thio-b-D-Glucose], 2.67. Same read-out and setting: as for `CSCCC(NC(C)=O)C(=O)O` (racemic) [N-Acetyl-D,L-Methionine], the figure is 7 (active).
